Common to all, as to settings: mRNA level, 48 h; actives raise or lower the signal
Read-out in test [1]: Paternally Expressed 10 (PEG10), PEG10 (gene 23089)
The experiment in a line: LTEA_HepaRG_PEG10: Life Technologies and Expression Analysis (LTEA) Assay for Paternally Expressed 10 (PEG10) using HepaRG (AID 2283520).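 On AC50: PEG10 transcript by qRT-PCR normalised to ACTB GAPDH and POLR2A.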 An outline of the steps: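 After 48 h exposure of differentiated HepaRG cells (0.5% DMSO vehicle, eight concentrations up to 100 uM, duplicates), PEG10 mRNA was measured by TaqMan qRT-PCR. Values were normalised to endogenous control genes and analysed bidirectionally against vehicle.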

Read-out in test [2]: Nuclear factor NF-kappa-B p105 subunit (Homo sapiens) (UniProt P19838)
The experiment in a line: LTEA_HepaRG_NFKB1: Life Technologies and Expression Analysis (LTEA) Assay for Nuclear Factor Kappa B Subunit 1 (NFKB1) using HepaRG (AID 2283521).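 On outcome: TaqMan qRT-PCR transcript normalised to ACTB GAPDH and POLR2A housekeeping genes.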 An outline of the steps: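 Differentiated human HepaRG cells were exposed for 48 h in serum-free induction medium to eight concentrations (top 100 uM, half-log steps, 0.5% DMSO), in duplicate. NFKB1 mRNA was measured by TaqMan qRT-PCR, normalized to ACTB/GAPDH/POLR2A, and fitted bidirectionally against DMSO.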

Read-out in test [3]: Protein phosphatase 2A (PPP2R4), PTPA (gene 5524)
The experiment in a line: LTEA_HepaRG_PPP2R4: Life Technologies and Expression Analysis (LTEA) Assay for Protein phosphatase 2A (PPP2R4) using HepaRG (AID 2283522). The method in brief:
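Using HepaRG cultures maintained in 0.5% DMSO, chemicals are tested 48 h at up to 100 uM in duplicate. Induction or suppression of PPP2R4 mRNA, measured by qRT-PCR, is fitted bidirectionally against the vehicle baseline.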

Read-out in test [4]: Phosphatase and tensin (PTEN), PTEN (gene 5728)
The experiment in a line: LTEA_HepaRG_PTEN: Life Technologies and Expression Analysis (LTEA) Assay for Phosphatase and tensin (PTEN) using HepaRG (AID 2283523). An outline of the steps: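 Expression of PTEN is quantified in the human liver line HepaRG following two days of dosing (top concentration 100 uM, half-log dilutions, 0.5% DMSO). Values derive from bidirectional curve fitting relative to DMSO controls.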

Read-out in test [5]: solute carrier (SLC22A1), SLC22A1 (gene 6580)
The experiment in a line: LTEA_HepaRG_SLC22A1: Life Technologies and Expression Analysis (LTEA) Assay for solute carrier (SLC22A1) using HepaRG (AID 2283524). The method in brief:
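Transcript induction or suppression of SLC22A1 in human HepaRG cultures is scored after 48 h chemical treatment, with DMSO (0.5%) as baseline for bidirectional fitting. Concentrations span eight half-log points topping at 100 uM.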

Read-out in test [6]: Pyruvate Dehydrogenase Kinase 4 (PDK4), PDK4 (gene 5166)
The experiment in a line: LTEA_HepaRG_PDK4: Life Technologies and Expression Analysis (LTEA) Assay for Pyruvate Dehydrogenase Kinase 4 (PDK4) using HepaRG (AID 2283525). An outline of the steps: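 Eight-point, half-log concentration series (max 100 uM, 0.5% DMSO) applied to differentiated HepaRG cells for 48 h in duplicate. Endpoint: PDK4 mRNA induction or repression by qRT-PCR against DMSO baseline.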

Read-out in test [7]: NAD(P)H dehydrogenase [quinone] 1 (NQO1), NQO1 (gene 1728)
The experiment in a line: LTEA_HepaRG_NQO1: Life Technologies and Expression Analysis (LTEA) Assay for NAD(P)H dehydrogenase [quinone] 1 (NQO1) using HepaRG (AID 2283526). An outline of the steps:
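In this assay, gene expression is read by qRT-PCR after 48 h exposure of HepaRG cells to eight concentrations (max 100 uM, half-log) in 0.5% DMSO. Each chemical runs in duplicate, and activity is scored relative to vehicle.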

Read-out in test [8]: Nuclear factor erythroid 2-related factor 2 (Homo sapiens) (UniProt Q16236)
The experiment in a line: LTEA_HepaRG_NFE2L2: Life Technologies and Expression Analysis (LTEA) Assay for Nuclear factor erythroid 2-related factor 2 (NFE2L2) Transcription Factor using HepaRG (AID 2283527).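 On outcome: TaqMan qRT-PCR transcript level normalised to ACTB GAPDH and POLR2A housekeeping genes.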 The method in brief: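 Human liver HepaRG line treated in duplicate for 48 h with an eight-point series topping at 100 uM. Gene expression of NFE2L2 by qRT-PCR, bidirectionally fitted against the vehicle control.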

Read-out in test [9]: succinate dehydrogenase complex iron sulfur subunit B (SDHB), SDHB (gene 6390)
The experiment in a line: LTEA_HepaRG_SDHB: Life Technologies and Expression Analysis (LTEA) Assay for succinate dehydrogenase complex iron sulfur subunit B (SDHB) using HepaRG (AID 2283528). An outline of the steps: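 HepaRG, 48 h exposure, 8-pt half-log series from 100 uM in 0.5% DMSO, duplicates. Readout: SDHB mRNA by Fluidigm qRT-PCR vs housekeeping genes; bidirectional fit relative to DMSO.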

Read-out in test [10]: Signal transducer and activator of transcription 3 (Homo sapiens) (UniProt P40763)
The experiment in a line: LTEA_HepaRG_STAT3: Life Technologies and Expression Analysis (LTEA) Assay for Signal transducer and activator of transcription (STAT3) using HepaRG (AID 2283529). The method in brief: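 In this transcriptional endpoint, HepaRG cultures receive test chemicals at up to 100 uM for 48 h, tested in duplicate. STAT3 mRNA is normalized to ACTB, GAPDH and POLR2A.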

For 14 compounds, AC50 and outcome results are on record in PubChem BioAssay (EPA / NIEHS).

Activity calls are given as the source filed them. How the source made its calls: active means hit-call score of the fitted dose curve at least 0.9, where 1 is the maximum; inactive means score below 0.9.

Chain of Signal transducer and activator of transcription 3 (Homo sapiens) (P40763 whole entry, looked up): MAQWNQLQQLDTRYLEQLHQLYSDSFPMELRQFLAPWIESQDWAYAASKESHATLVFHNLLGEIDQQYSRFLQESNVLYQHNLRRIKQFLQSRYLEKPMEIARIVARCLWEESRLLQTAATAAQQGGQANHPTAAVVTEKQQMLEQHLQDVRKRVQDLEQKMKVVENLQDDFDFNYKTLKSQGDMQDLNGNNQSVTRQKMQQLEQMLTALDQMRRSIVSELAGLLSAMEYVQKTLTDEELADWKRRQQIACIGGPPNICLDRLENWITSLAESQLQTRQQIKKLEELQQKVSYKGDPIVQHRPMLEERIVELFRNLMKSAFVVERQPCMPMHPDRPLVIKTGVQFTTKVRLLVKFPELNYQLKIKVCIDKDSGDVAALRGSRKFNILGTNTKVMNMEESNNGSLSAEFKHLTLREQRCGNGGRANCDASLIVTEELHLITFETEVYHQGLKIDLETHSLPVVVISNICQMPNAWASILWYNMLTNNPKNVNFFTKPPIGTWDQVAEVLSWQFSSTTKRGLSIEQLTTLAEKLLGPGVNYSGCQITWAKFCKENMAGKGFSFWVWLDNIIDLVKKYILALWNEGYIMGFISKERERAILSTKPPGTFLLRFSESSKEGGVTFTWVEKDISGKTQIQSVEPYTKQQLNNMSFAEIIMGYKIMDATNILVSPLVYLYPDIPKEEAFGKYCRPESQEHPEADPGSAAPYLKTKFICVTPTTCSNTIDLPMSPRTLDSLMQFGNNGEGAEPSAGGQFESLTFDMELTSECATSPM
Chain of Nuclear factor NF-kappa-B p105 subunit (Homo sapiens) (P19838 whole entry, looked up): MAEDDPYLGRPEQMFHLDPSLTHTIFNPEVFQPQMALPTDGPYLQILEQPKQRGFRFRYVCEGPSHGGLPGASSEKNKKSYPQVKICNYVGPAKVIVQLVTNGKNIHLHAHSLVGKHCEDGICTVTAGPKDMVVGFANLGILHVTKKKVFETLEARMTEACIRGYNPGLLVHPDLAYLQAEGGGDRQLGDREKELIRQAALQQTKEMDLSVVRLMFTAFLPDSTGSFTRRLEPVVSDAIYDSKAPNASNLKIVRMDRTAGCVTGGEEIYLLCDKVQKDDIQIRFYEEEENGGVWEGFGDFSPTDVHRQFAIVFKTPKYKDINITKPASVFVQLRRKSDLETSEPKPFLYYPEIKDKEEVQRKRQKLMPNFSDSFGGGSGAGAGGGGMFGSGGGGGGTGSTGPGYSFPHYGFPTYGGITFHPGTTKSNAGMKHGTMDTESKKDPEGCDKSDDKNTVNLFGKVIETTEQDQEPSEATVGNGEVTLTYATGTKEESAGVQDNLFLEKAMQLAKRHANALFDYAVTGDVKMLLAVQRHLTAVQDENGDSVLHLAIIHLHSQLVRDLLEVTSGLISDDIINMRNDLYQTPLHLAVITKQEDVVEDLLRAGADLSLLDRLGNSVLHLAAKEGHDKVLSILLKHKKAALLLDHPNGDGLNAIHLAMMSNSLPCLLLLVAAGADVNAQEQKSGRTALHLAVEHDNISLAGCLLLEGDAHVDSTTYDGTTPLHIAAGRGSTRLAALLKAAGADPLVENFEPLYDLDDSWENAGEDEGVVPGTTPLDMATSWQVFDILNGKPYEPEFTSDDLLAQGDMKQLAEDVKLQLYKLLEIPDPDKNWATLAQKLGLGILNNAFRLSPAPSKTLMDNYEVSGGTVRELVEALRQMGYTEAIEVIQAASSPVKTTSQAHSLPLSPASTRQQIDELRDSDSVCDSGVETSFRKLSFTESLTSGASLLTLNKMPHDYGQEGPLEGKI
Chain of Nuclear factor erythroid 2-related factor 2 (Homo sapiens) (Q16236 whole entry, looked up): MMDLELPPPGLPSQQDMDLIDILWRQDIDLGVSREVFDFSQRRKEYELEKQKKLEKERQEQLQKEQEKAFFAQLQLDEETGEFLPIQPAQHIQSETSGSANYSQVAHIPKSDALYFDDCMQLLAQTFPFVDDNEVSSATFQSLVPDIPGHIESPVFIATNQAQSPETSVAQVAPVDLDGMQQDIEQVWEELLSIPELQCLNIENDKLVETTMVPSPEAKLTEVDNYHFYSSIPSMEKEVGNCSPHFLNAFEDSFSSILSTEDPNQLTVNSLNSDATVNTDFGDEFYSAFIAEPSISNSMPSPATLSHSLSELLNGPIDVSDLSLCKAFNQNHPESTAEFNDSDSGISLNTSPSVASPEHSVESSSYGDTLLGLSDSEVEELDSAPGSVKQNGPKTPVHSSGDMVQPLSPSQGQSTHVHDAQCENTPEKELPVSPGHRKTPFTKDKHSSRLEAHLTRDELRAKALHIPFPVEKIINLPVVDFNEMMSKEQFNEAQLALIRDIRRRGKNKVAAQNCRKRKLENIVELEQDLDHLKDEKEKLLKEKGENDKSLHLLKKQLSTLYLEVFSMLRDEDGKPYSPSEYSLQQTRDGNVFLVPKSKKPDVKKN

What is called AC50 is the concentration at which the activity in the assay is half-maximal. As for `O=C1OC(c2ccc(O)cc2)(c2ccc(O)cc2)c2ccccc21`, the AC50 is 76.1 µM (active) in test [1], 78 µM (active) in [5] and 50 µM (active) in test [6]. In addition, the result in [2], in [3], in [4], in test [7], in [8] and in test [9] was inactive. Further, the outcome in test [10] was inactive.
For `CCOCCOCCO`, the compound was classed as inactive in test [1], in test [2], in test [3], in [4], in test [5] and in test [6]. Moreover, the compound was called inactive in test [7], in test [8], in test [9] and in [10].
For the compound `CCC(C)N(C)C(=O)c1cc2ccccc2c(-c2ccccc2Cl)n1` (stereo not given), the AC50 in test [1] is 13.1 µM (active); in test [5], 6.3 µM (active); in [6], 40.9 µM (active); in test [8] it was 16.8 µM (active); in test [9], 11.1 µM (active). In addition, the outcome in test [2], in [3], in [4], in [7] and in [10] was inactive.
For `O=C(O)CC(O)(CC(=O)O)C(=O)O`, the outcome in test [1], in test [2], in test [3], in test [4], in [5] and in [6] was inactive. The compound was classed as inactive in test [7], in test [8], in test [9] and in test [10].
As to `c1ccc2occc2c1`, the compound was classed as inactive in test [1], in test [2], in test [3], in test [4], in test [5] and in test [6]. The compound was classed as inactive in test [7], in [8], in [9] and in [10].
On to `Cc1ccc(C(C)(C)C)c(O)c1`, for which the call in [1], in test [2], in test [3], in [4], in test [5] and in test [6] was inactive. Also, the result in [7], in [8], in test [9] and in test [10] was inactive.
In the case of `Nc1nc(Cl)nc2c1ncn2[C@H]1C[C@H](O)[C@@H](CO)O1`, the AC50 in test [1] is 0.636 µM (active); in [3], 1.92 µM (active); in test [4], 3.12 µM (active); in [5] it was 0.811 µM (active); in test [6], 0.452 µM (active). The call in [2], in test [7], in test [8], in test [9] and in test [10] was inactive.
Turning to `CCCCCCCC(=O)OC`, the compound was called inactive in test [1], in test [2], in test [3], in test [5], in test [6] and in test [7]. The result in test [8], in test [9] and in [10] was inactive. For the same compound, the AC50 in test [4] is 12.2 µM (active).
For `O=C1CCCCC1`, the result in test [1], in test [2], in test [3], in [4], in [5] and in test [6] was inactive. Also, the compound was classed as inactive in [7], in test [8], in [9] and in [10].
Regarding `NC=O`, the compound was classed as inactive in test [1], in [2], in test [3], in [4], in [5] and in test [6]. The compound was called inactive in [7], in test [8], in [9] and in test [10].
Regarding `CS(=O)(=O)c1ccc([C@@H](C[C@H]2CCC(=O)C2)C(=O)Nc2cnccn2)cc1Cl`, the result in test [1] and in [9] was inactive. Moreover, the AC50 in test [2] is 1.38 µM (active); in test [3], 0.49 µM (active); in test [4], 10.1 µM (active); in test [5], 2.77 µM (active); in [6], 0.913 µM (active); in test [7], 17.9 µM (active). Moreover, the AC50 in [8] is 0.738 µM (active); in test [10], 50 µM (active).
`OCC(O)CO`: the call in test [1], in test [3], in test [4], in test [5], in [6] and in test [7] was inactive. Moreover, the outcome in [8], in test [9] and in test [10] was inactive. Further, the AC50 in [2] was 1.06 µM (active).
As for `O=C(N[C@@H](c1ccccc1)[C@@H]1CCCCN1)c1cccc(C(F)(F)F)c1Cl`, the AC50 in test [1] is 50 µM (active); in test [3], 89.5 µM (active); in test [4], 75.2 µM (active); in test [5], 40.5 µM (active); in test [6], 50 µM (active); in test [8], 83.8 µM (active). Further, the concentration at half-maximal activity (AC50) is 91.4 µM (active) in test [9] and 80.3 µM (active) in test [10]. Also, the call in test [2] and in [7] was inactive.
With `CN(C)CCCN(C)CCCN(C)C`, the compound was classed as inactive in test [1], in test [2], in test [3], in test [4], in [5] and in test [6]. Further, the result in test [7], in test [8], in test [9] and in test [10] was inactive.
